# Compounds with a hit are over-represented: about 9.4% of the library has one in this group of screens.
# NPC1 promoter act: qHTS Assay for NPC1 Promoter Activators; Huh7 NPC1 promoter luciferase reporter, 24 h; Potency, µM (titrated, usually from 9.22 µM), for inactives: at the highest dose activation, hits mostly activators; 2.4% of 320,000 active; AID 485313, 2010; further: % of control where 0% means no effect; nearly all actives have a fitted effect of over 60% in size
#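 Huh7 cells stably carrying NPC1 promoter–luciferase, plated in Opti-MEM with 10% FBS for 2 h, were exposed to compound in DMSO for 24 h at 37 °C; luciferase reagent was added for 10 min and luminescence read.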
# FLuc counter: qHTS profiling assay for firefly luciferase inhibitor/activator using purifed enzyme and Km concentrations of substrates (counterscreen for miR-21 project). Luciferin 4-monooxygenase (Photinus pyralis), P08659. purified FLuc, Km substrates, luminescence inhibition. Potency, µM (titrated, usually from 57.5 µM), without a hit: at the highest dose activity change, negative = inhibition, actives largely listed as inhibitors. 6.9% of 360,000 active. AID 588342, 2011;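 further: plate controls were vehicle for no effect and reference inhibitor for full effect; nearly all actives have a fitted effect of over 55% in size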
# Target sequence (P08659 whole entry, looked up): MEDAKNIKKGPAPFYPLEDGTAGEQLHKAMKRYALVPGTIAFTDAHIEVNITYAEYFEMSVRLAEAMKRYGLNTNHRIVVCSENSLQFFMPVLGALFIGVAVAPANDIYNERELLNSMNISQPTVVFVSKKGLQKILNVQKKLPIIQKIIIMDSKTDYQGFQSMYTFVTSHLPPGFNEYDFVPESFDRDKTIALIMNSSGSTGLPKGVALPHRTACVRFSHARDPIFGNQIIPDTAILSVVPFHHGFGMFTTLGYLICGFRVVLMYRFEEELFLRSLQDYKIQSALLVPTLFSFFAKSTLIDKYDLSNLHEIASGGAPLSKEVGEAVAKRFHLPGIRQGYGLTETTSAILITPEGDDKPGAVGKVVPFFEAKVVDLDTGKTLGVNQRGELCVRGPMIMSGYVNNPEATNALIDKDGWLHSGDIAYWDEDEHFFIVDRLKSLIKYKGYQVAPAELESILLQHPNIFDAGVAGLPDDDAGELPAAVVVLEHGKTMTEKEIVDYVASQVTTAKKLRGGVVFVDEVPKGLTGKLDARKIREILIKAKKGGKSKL
#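 Purified P. pyralis luciferase (10nM final) with 10uM D-luciferin and 10uM ATP (Km levels) in 50mM Tris acetate pH 7.5, 10mM Mg acetate, 0.01% Tween-20, 0.05% BSA; qHTS 6-point titration, ~60 µM downward; luminescence read.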
# ELG1 genotoxic: qHTS screen for small molecules that induce genotoxicity in human embryonic kidney (HEK293T) cells expressing luciferase-tagged ELG1; HEK293T ELG1-luciferase reporter, luminescence, 16 h; Potency, µM (titrated, usually from 46 µM), for the others: at the top dose activity change, positive = activation, actives largely listed as activators; 1.3% of 330,000 active; AID 504466, 2011; further: % of control where 0% means no effect; nearly all actives have a fitted effect of over 60% in size
#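 DMSO vehicle served as control against compound-treated ELG1-luciferase HEK293T cells; exposure lasted 16 hr at 37 °C and 5% CO2, followed by ONE-Glo luminescence detection after 30 min.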
# Rab9 promoter act: qHTS Assay for Rab9 Promoter Activators. Potency, µM (titrated, usually from 9.22 µM), for the others: at the highest dose activation, negative = inhibition, actives largely listed as activators. 2.8% of 320,000 active. Huh7 Rab9 promoter-luciferase reporter, luminescence, 24 h; further: % of control where 0% means no effect; nearly all actives have a fitted effect of over 60% in size
#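 Luminescence from Amplite-detected luciferase (10 minutes, ambient) reports Rab9 promoter activation. Before that, stable Rab9-luciferase Huh7 cells (1500/well, reduced-serum OP-MEM I plus 10% FBS) were exposed to compound for 24 hours at 37C.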
# SMN2 splice up: qHTS Assay for Enhancers of SMN2 Splice Variant Expression; HEK293 SMN2-luciferase splicing reporter, luminescence, 30-36 h; Potency, µM (doses to about 46.1 µM), without a hit: at the top dose activity change, positive = activation, usual class: activators; 2.8% of 210,000 active; further: % of control where 0% means no effect; nearly all actives have a fitted effect of over 55% in size
#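 HEK293 cells carry an SMN2 […]–luciferase reporter in which exon 7 inclusion puts luciferase in frame. Cells were plated 10-12 h before compound addition, then incubated 30-36 h at 37C. ONE-Glo luminescence was read; sodium butyrate at 4.5 mM final served as control.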
# ELG1 repair inh: qHTS screen for small molecules that inhibit ELG1-dependent DNA repair in human embryonic kidney (HEK293T) cells expressing luciferase-tagged ELG1; HEK293T ELG1-luciferase reporter, luminescence, 16 h; DNA damage induced by 5-fluorouridine; Potency, µM (series often up to 46.1 µM), inactives show top-dose activity change, negative = inhibition, hits mostly inhibitors; 2.3% of 330,000 active; AID 504467, 2011; further: on the % scale 0 is the no-effect control and ±100 the full control effect; nearly all actives have a fitted effect of over 55% in size
#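 5-Fluorouridine DNA damage + compound/DMSO, 2,000 cells/well, 16 h, 37 °C/5% CO2. ONE-Glo, 30 min RT, luminescence. Readout = decrease in reporter signal.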
# Active calls of the source: *; ? = inconclusive; . = not tested or not shown; [ ] = remark or other dose. The call rests on the fitted dose curve; in most records, active means well fitted curve in the direction sought with a large enough effect; inconclusive means small, poorly fitted or top-dose-only effect, or another doubt; inactive means no such curve, though single readings can be large; an effect the other way counts as inactive or inconclusive. Potency means the concentration at half of the fitted maximal effect.
SMILES,NPC1 promoter act,FLuc counter,ELG1 genotoxic,Rab9 promoter act,SMN2 splice up,ELG1 repair inh
CC(=O)c1cccc(NC(=O)C(=O)c2cn(CC(=O)N3CCCCC3)c3ccccc23)c1,7%,8.5µM*,-4%,20%,-8%,?
O=C(NCC1CCCN(C(=O)c2cscn2)C1)c1ccc(-c2ccccc2)cc1 (centres undefined),-2%,17µM*,5%,5%,.,?
CC(C)c1ccc(NC(=O)CSc2nc3ncccc3[nH]2)cc1,9%,-18%,3%,16%,.,8%
COc1ccc(C(=O)C2CCCN(C(=O)c3noc4c3CCCC4)C2)c(C)c1 (centres undefined),0%,3%,-7%,-2%,.,26µM*
COc1ccc(C2Nc3ccccc3C(=O)N2C2CCCCC2)cc1 (centres undefined),10%,-3%,0%,22%,22%,?
COc1ccc(C(=O)N/N=C/c2cn[nH]c2-c2ccc(OC)cc2OC)cc1,1%,?,1%,2%,-7%,-6%
Cc1ccc(CSc2nc3ccncc3n2Cc2nc(-c3ccccc3C)oc2C)cc1,.,4.8µM*,.,.,?,.
COc1cc(/C=C/C(=O)OCN2C(=O)c3ccccc3C2=O)ccc1OC(F)F,-1%,2%,6%,-3%,.,2%
COc1cccc(C2C(=O)c3ccccc3C2=O)c1,-8%,27µM*,2%,5%,.,14%
CCN(CCn1cccn1)C(=O)c1cc(COc2cc(C)ccc2C)on1,3.5µM*,9.5µM*,?,3.5µM*,.,?
CC1(C)CC(=O)C2=C(C1)O[C@@]1(c3ccsc3)Cc3cc(C#N)ccc3C2O1,3%[1.84 µM],?,.,-3%[1.84 µM],.,.
Cc1cc(C)c[n+](C2=C([O-])c3ccccc3C(=O)/C2=N\S(=O)(=O)c2cccs2)c1,-18%,0%,-7%,-28%,-73%,12µM*
COc1ccccc1C(=O)Nc1ccc2c(C)cc(=O)oc2c1,2µM*,?,?,1.6µM*,.,?
Cc1ccc(NC(=O)CN2CCN(Cc3ccccc3)CC2)cc1F,-6%,2%,6%,0%,.,-1%
CC(=O)Nc1ccc(NC(=O)CSc2nnc(-c3ccc4c(c3)OCO4)o2)cc1,.,.,8%,.,.,?
COCCn1c(=S)[nH]c2sc3c(c2c1=O)CCC(C)C3 (centres undefined),-1%,17µM*,-7%,3%,.,-5%
CCCc1nc2oc3ccccc3c(=O)c2c(=O)n1-c1ccccc1,13%,-9%,?,13%,.,?
Clc1ccc(-c2csc(N3CCSCC3)n2)cc1,1%,12µM*,?,23%,14%,?
NNc1nc(-c2ccccc2)cc(-c2ccc(Br)cc2)n1,-4%,?,-9%,-3%,.,14%
O=C(/C=C/c1ccc(O)cc1)c1ccccc1,3%,2.7µM*,?,?,.,?
O=C(OCc1nc2ccccc2s1)c1cccc(S(=O)(=O)N2CCOCC2)c1,8%,8.5µM*,?,9%,12%,?
CCOC(=O)C(C)Sc1nc(-c2ccccc2)ccc1C#N (centres undefined),.,-16%,.,.,18%,.
CN(C)C(=O)c1cc(C(=O)c2ccc(C(F)(F)F)cc2)c[nH]1,?,13µM*,?,?,.,?
CC(C)(C)COS(=O)OCC(C)(C)C,.,.,.,.,-22%[9.22 µM],.
Cc1ccsc1/C=C/c1ccc2ccccc2n1,2µM*,1.7µM*,?,2.2µM*,0.89µM*,?
SMILES,NPC1 promoter act,FLuc counter,ELG1 genotoxic,Rab9 promoter act,SMN2 splice up,ELG1 repair inh
Cc1cc(C)nc(NC(=NCCc2c[nH]c3ccccc23)NC(=O)Nc2ccccc2)n1,-12%,-2%,-8%,0%,?,15µM*
O=C(c1ccc(-c2cccc(Cl)c2)o1)N1CCN(c2ccc([N+](=O)[O-])cc2)CC1,1%,2%,7%,0%,-14%,?
O[C@H](C[C@@H]1CCCCN1)c1ccc2c(c1)oc1ccccc12,.,.,.,.,-1%[9.22 µM],.
O=C(CSc1cnc2ccccc2n1)c1ccc(F)cc1,3.2µM*,4.8µM*,?,3.2µM*,11µM*,?
COCCn1c(SCC(=O)Nc2ccccc2)nc2c(oc3ccccc32)c1=O,-7%,0%,23µM*,-4%,8%,?
CCc1nc2oc3ccccc3c(=O)c2c(=O)n1-c1ccc(C)cc1,16%,17µM*,?,23%,.,?
CC(C)c1ccc(NC(=O)CN2C=NS(=O)(=O)c3ccccc32)cc1,.,0%,.,.,.,.
Cc1nn(-c2ccccc2)nc1C(=O)Nc1nnc(C(F)(F)F)s1,-2%,?,-12%,-1%,.,15µM*
Cc1nn(C)cc1/C=C/C(=O)c1ccc(O)cc1,?,13µM*,21µM*,?,-10%[1.84 µM],?
O=C(Nc1ccc2c(c1)OCCO2)c1cncc(Br)c1,3.5µM*,4.8µM*,?,1.4µM*,10µM*,?
Cc1ccc(NC(=S)NCC23C=CC(O2)C2C(=O)N(c4ccc(C)cc4)C(=O)C23)cc1 (centres undefined),-2%,-3%,-3%,-3%,13%,-15%
CCOc1ccc2nc(SCc3ccc(OC)cc3)sc2c1,6%,13µM*,1%,8%,-21%,?
COc1ccc(N(C)S(=O)(=O)c2cccc(C(=O)OCC(=O)c3c(N)n(C)c(=O)n(C)c3=O)c2)cc1,.,.,-10%,.,.,18µM*
CCc1ccccc1NC(=O)C1CCN(S(=O)(=O)c2ccc3[nH]c(=O)ccc3c2)CC1,.,-3%,.,.,.,.
O=C(Nc1cccc(-c2nc3ccccc3s2)c1)C1=COCCO1,-5%,17µM*,10%,-2%,21%,2%
COc1cccc(-c2cc(C(=O)NC3CCCCC3)no2)c1,?,6µM*,?,3.2µM*,.,?
NCCC[C@@H](CC(=O)N[C@@H]1CCCC[C@H]1C(=O)N[C@H](CC(=O)N[C@@H](CCC(=O)O)CC(=O)O)Cc1ccccc1)NC(=O)C[C@H](CO)NC(=O)[C@@H]1CNCC[C@H]1N,.,.,.,.,-2%,.
CN[C@@H]1NC(=O)c2ccccc2N1Cc1ccc(F)cc1,.,.,.,.,-6%[9.22 µM],.
Cc1cccc(NC(=O)Nc2cc(C)cc(C)n2)c1,2.2µM*,1.5µM*,?,1.3µM*,5µM*,?

# Compound activity (PubChem)
